Data on 8 compounds can be found in PubChem BioAssay (NCI).

The structures appear in SMILES notation. Values joined by “and” are separate entries in the source; they are usually repeats but may differ in a detail not shown here. Equal entries are not always repeated. About 83,000 compounds went through this panel and 20% of them were active in at least one assay; those are over-represented in the sample as a whole.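 96-well plates, one dose, 48 hours. Percent growth reported; active if below 10.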 Values without a mark were called inactive. Active and inactive are the calls of the source.

Some test systems named below: SR leukemia; RPMI-8226 leukemia; OVCAR-8 ovarian; OVCAR-5 ovarian; OVCAR-4 ovarian; SK-OV-3 ovarian; IGROV1 ovarian; OVCAR-3 ovarian; HS 578T breast; NCI/ADR-RES ovarian; T-47D breast; BT-549 breast; MDA-MB-435 melanoma; SW-620 colon; MCF7 breast; HCT-116 colon; HCC-2998 colon; KM12 colon.
Test in all cases: NCI-60 one-dose screen, 48 h (100 = growth as untreated, 0 = no growth, -100 = all killed)
Holding throughout (conditions): 10 µM unless noted

With `COc1cc(/C=N/NC(=O)CCN2c3ccccc3Sc3ccccc32)cc(OC)c1OC`, the growth was 72% with SR leukemia; 54.7% in the assay on RPMI-8226 leukemia; 86.5% in the assay on OVCAR-8 ovarian; 89% with OVCAR-5 ovarian; 68.3% with OVCAR-4 ovarian; 105% in the assay with SK-OV-3 ovarian. The growth in the assay on IGROV1 ovarian was 91.2%; in the assay on OVCAR-3 ovarian, 99.5%; in the assay on HS 578T breast it was 93.7%; in the assay with NCI/ADR-RES ovarian, 87.6%; in the assay with T-47D breast it was 41.5%; in the assay on BT-549 breast, 88.6%. Besides, the growth is 87.4% with MDA-MB-435 melanoma; 90.8% in the assay on SW-620 colon; 97.3% in the assay on MCF7 breast; 80.1% with HCT-116 colon; 113% with HCC-2998 colon; 81.4% in the assay on KM12 colon.

Take `O=C(CC1(O)C(=O)Nc2ccc(Br)cc21)c1ccc(Cl)cc1` (centres undefined): the growth is 103% with SR leukemia; 96.7% with RPMI-8226 leukemia; 96.6% with OVCAR-8 ovarian; 124% in the assay with OVCAR-5 ovarian; 97% in the assay on OVCAR-4 ovarian; 88.3% in the assay on SK-OV-3 ovarian. For the same compound, the growth in the assay with IGROV1 ovarian is 93.2%; with OVCAR-3 ovarian, 102%; in the assay with HS 578T breast it was 91.7%; in the assay with NCI/ADR-RES ovarian, 104%; in the assay with T-47D breast it was 84.4%; in the assay on BT-549 breast, 99.9%. The growth in the assay with MDA-MB-435 melanoma was 109%; in the assay on SW-620 colon, 99%; in the assay on MCF7 breast, 98%; with HCT-116 colon it was 98%; with HCC-2998 colon, 104%; with KM12 colon it was 99.5%.

With `O=C(Oc1ccc(CO[N+](=O)[O-])cc1)c1ccccc1`, the growth in the assay on SR leukemia was -45.7% (active); with RPMI-8226 leukemia, -53.1% (active); with OVCAR-8 ovarian, -83.7% (active); with OVCAR-5 ovarian it was -81.2% (active); with OVCAR-4 ovarian, -77.1% (active); in the assay with SK-OV-3 ovarian, -90.4% (active). The growth is -80.2% (active) with IGROV1 ovarian; -97% (active) in the assay with OVCAR-3 ovarian; -25.1% (active) in the assay with HS 578T breast; -82% (active) in the assay with NCI/ADR-RES ovarian; -37.4% (active) in the assay with T-47D breast; -97% (active) in the assay on BT-549 breast. Also, the growth in the assay with MDA-MB-435 melanoma was -94% (active); in the assay with SW-620 colon it was -56.8% (active); in the assay on MCF7 breast, -54.4% (active); with HCT-116 colon, -86.2% (active); with HCC-2998 colon, -81.9% (active); in the assay on KM12 colon, -78.9% (active).

For the compound `S=c1nc(CS)[nH]c2ccccc12`, the growth is 101% in the assay on SR leukemia; 102% in the assay on RPMI-8226 leukemia; 90.9% in the assay with OVCAR-8 ovarian; 102% with OVCAR-5 ovarian; 94.3% in the assay with OVCAR-4 ovarian; 100% in the assay on SK-OV-3 ovarian. Moreover, the growth was 85.7% in the assay with IGROV1 ovarian; 106% with OVCAR-3 ovarian; 94.1% in the assay with HS 578T breast; 101% in the assay on NCI/ADR-RES ovarian; 109% in the assay with T-47D breast; 101% with BT-549 breast. Also, the growth in the assay on MDA-MB-435 melanoma is 101%; with SW-620 colon it was 98.5%; in the assay on MCF7 breast it was 79.6%; in the assay with HCT-116 colon, 100%; with HCC-2998 colon it was 110%; in the assay with KM12 colon, 100%.

On to `Cc1nnc(NS(=O)(=O)c2ccc(N=Nc3ccc(N)nc3N)cc2)s1`, for which the growth in the assay on SR leukemia was 94.2% and 94.5%; with RPMI-8226 leukemia, 105%; in the assay on OVCAR-8 ovarian it was 107% and 116%; in the assay with OVCAR-5 ovarian, 98.7% and 99.3%; in the assay on OVCAR-4 ovarian, 110% and 105%; with SK-OV-3 ovarian, 111%. The growth with IGROV1 ovarian is 123% and 108%; in the assay with OVCAR-3 ovarian, 124% and 105%; with HS 578T breast it was 121% and 105%; with NCI/ADR-RES ovarian, 102% and 106%; in the assay with T-47D breast, 114%; in the assay with BT-549 breast, 90.4% and 108%. Also, the growth was 115% and 105% with MDA-MB-435 melanoma; 108% and 106% in the assay on SW-620 colon; 105% and 106% with MCF7 breast; 99.7% and 103% with HCT-116 colon; 105% with HCC-2998 colon; 104% and 103% with KM12 colon.

In the case of `CCCn1nc(C(=O)N2CCCCC2)c2c1CCC(N1CCC(c3ccncc3)CC1)C2` (centres undefined), the growth is 123% in the assay on SR leukemia; 105% in the assay with RPMI-8226 leukemia; 98.3% in the assay on OVCAR-8 ovarian; 107% in the assay with OVCAR-5 ovarian; 103% with OVCAR-4 ovarian; 109% in the assay with SK-OV-3 ovarian. The growth with IGROV1 ovarian was 113%; in the assay with OVCAR-3 ovarian, 106%; with HS 578T breast, 103%; in the assay on NCI/ADR-RES ovarian, 101%; with T-47D breast, 99.5%; with BT-549 breast, 79.5%. The growth was 102% in the assay with MDA-MB-435 melanoma; 104% with SW-620 colon; 99.6% in the assay on MCF7 breast; 99.4% with HCT-116 colon; 109% in the assay with HCC-2998 colon; 103% with KM12 colon.

On to `CC1=C2[C@@H](CC1)[C@]1(C)O[C@@](C(C)C)(C[C@H]1OC(=O)CO)[C@H]2OC(=O)C1CC1c1ccccc1` (some centres undefined), for which the growth was 82% in the assay with SR leukemia; 88.8% in the assay with RPMI-8226 leukemia; 65.6% in the assay with OVCAR-8 ovarian; 78.2% in the assay with OVCAR-5 ovarian; 102% in the assay on OVCAR-4 ovarian; 108% in the assay with SK-OV-3 ovarian. Besides, the growth was 87.5% in the assay on IGROV1 ovarian; 96.5% in the assay with OVCAR-3 ovarian; -2.94% (active) with HS 578T breast; 69% with NCI/ADR-RES ovarian; 41.5% in the assay on T-47D breast; 88.8% in the assay on BT-549 breast. Besides, the growth in the assay on MDA-MB-435 melanoma was 96.7%; with SW-620 colon it was 84.6%; in the assay with MCF7 breast it was 75.1%; in the assay on HCT-116 colon it was 89%; with HCC-2998 colon it was 82.9%; in the assay with KM12 colon, 73.9%.

For the compound `CCc1c2c(nc3ccc(OCc4ccc(B5OC(C)(C)C(C)(C)O5)cc4)cc13)-c1cc3c(c(=O)n1C2)COC(=O)[C@]3(O)CC`, the growth with SR leukemia was 11.8%; in the assay with RPMI-8226 leukemia, 10.4%; with OVCAR-8 ovarian, 10.6%; in the assay with OVCAR-5 ovarian it was 10%; in the assay with OVCAR-4 ovarian it was 23.7%; in the assay on SK-OV-3 ovarian, -1.58% (active). For the same compound, the growth in the assay with IGROV1 ovarian is 12.8%; in the assay with OVCAR-3 ovarian, 0.732% (active); in the assay on HS 578T breast, 38.4%; in the assay with NCI/ADR-RES ovarian it was 0.929% (active); in the assay on T-47D breast, 0.841% (active); with BT-549 breast, 28.8%. For the same compound, the growth in the assay on MDA-MB-435 melanoma is 9.46% (active); with SW-620 colon it was 15.6%; in the assay on MCF7 breast, 2.53% (active); in the assay on HCT-116 colon, 2.03% (active); in the assay with HCC-2998 colon it was 26.7%; in the assay on KM12 colon, 0.421% (active).
